Results on 5 compounds are retold here after PubChem BioAssay.

Assay [1] can be described thus: small molecules captured by biotinylated probe aFSTL3 – biochemical, small-molecule microarray, fluorescence 635/667, stem cell growth factor project, primary screen (AID 1064).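 Also: measures binding of the biotinylated anti-FSTL3 antibody to printed compounds.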 Conditions: higher = more signal.
Assay [2] is described as follows: binders from COS7 lysate, DM2A8 probe, primary screen, torsin A project, cell lysate, small-molecule microarray, fluorescence 635/667 (AID 1065). The conditions noted are these: higher = more signal, COS7 lysate expressing mutant human TOR1A.
Assay [3] in a line: small molecules captured by biotinylated probe aFGF2 – biochemical, small-molecule microarray, fluorescence 635/667, stem cell growth factor project, primary screen (AID 1067).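 Also: measures binding of biotinylated aFGF2 protein to printed compounds on slides; z-score merges feature fluorescence and signal-to-noise across triplicate slides.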 The conditions noted are these: higher = more signal.
Assay [4] is described as follows: small molecules captured by biotinylated probe aFGF10 – biochemical, small-molecule microarray, fluorescence 635/667, stem cell growth factor project, primary screen (AID 1071).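 Also: score merges 667 nm spot intensity and signal to noise from triplicate slides.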 The conditions noted are these: higher = more signal.
Assay [5] deals with Neurogenic locus notch homolog protein 2 (Homo sapiens) (UniProt Q04721). Nature of the assay: small molecules binding Notch2 protein – biochemical, small-molecule microarray, 635 nm fluorescence, stem cell growth factors, primary screen (AID 1073). The conditions noted are these: higher = more signal.
Assay [6] addresses Pro-neuregulin-1, membrane-bound isoform (Homo sapiens) (UniProt Q02297). Description: small molecules binding neuregulin-1 protein – biochemical, small-molecule microarray, fluorescence 635/667, psychiatric disease protein project, primary screen (AID 1075).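 Also: score combines 667 nm spot fluorescence with signal to noise.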 Conditions: NRG1 binding, 635 nm fluorescence, higher = more signal.
Assay [7] has as its system Neuregulin-1 EGF-like domain. Nature of the assay: small molecules binding NRG1 EGF domain – biochemical, small-molecule microarray, 635 nm fluorescence, primary screen (AID 1081).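 Also: binding of the protein to compounds printed on small-molecule microarray slides.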 Conditions: higher = more signal.
Assay [8] in a line: FRG1 expression reporter modulators in myotubes – cell-based, C2C12 myotubes, firefly/Renilla luciferase, luminescence, FRG1 inhibition for FSHD, primary screen (AID 1084). The conditions noted are these: FRG1 promoter luciferase, higher = more signal, called active from +8 up or from −8 down.
A short description of assay [9]: small molecules captured by biotinylated probe aFST – biochemical, small-molecule microarray, fluorescence 635/667, stem cell growth factor project, primary screen (AID 1086).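 Also: score merges 667 nm fluorescence with signal-to-noise of each printed compound spot.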 Conditions: higher = more signal.
Assay [10] is described as follows: binders of probe aHhip on microarray, primary screen, stem cell growth factor project, biochemical, small-molecule microarray, fluorescence 635/667 (AID 1087).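 Also: score merges spot fluorescence at 667nm with spot signal to noise ratio.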 Conditions: higher = more signal.
In assay [11] the test system is PRMT1 (protein arginine N-methyltransferase 1). Description: small molecules binding arginine methyltransferase PRMT1 – biochemical, small-molecule microarray, 635 nm fluorescence, primary screen (AID 1088).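 Also: binding of Prmt1 protein to compounds spotted on small-molecule microarray slides.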 Conditions: higher = more signal.
Assay [12] in a line: growth effects on S. cerevisiae YJM789 – YJM789 clinical isolate, OD600, 24 h, basal, primary screen (AID 1089).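 Also: growth of clinical yeast isolate S. cerevisiae YJM 789 seeded 1000 cells per well; test concentration not given here.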 Conditions: higher = more signal, called active from +8 up or from −8 down.
Assay [13] can be described thus: S. pombe growth modifiers, basal conditions – strain 972, OD600, 24 h, no modulator, primary screen (AID 1090).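 Also: basal condition with compound alone and no growth modifier present; test concentration not given here.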 The conditions noted are these: S. pombe 972 growth, higher = more signal, called active from +8 up or from −8 down.
Assay [14] is described as follows: budding yeast growth modifiers under rapamycin – strain BY4716, OD600, 96 h, primary screen (AID 1091). Also: test concentration not given here. The conditions noted are these: S. cerevisiae BY4716 + rapamycin, higher = more signal, called active from +8 up or from −8 down.
The target of assay [15] is Torsin-1A-interacting protein 2 (Homo sapiens) (UniProt Q8NFQ8). Description: small molecules binding lysate-expressed LULL1 – cell lysate, human LULL1 lysate, 635/667 nm fluorescence, primary screen (AID 1092).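 Also: score merges per-feature 667 nm fluorescence with signal-to-noise.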 The conditions noted are these: small-molecule microarray, hLULL1 lysate binding, 635 nm fluorescence; higher = more signal.
Assay [16] in a line: optical density change of DRC41 E. coli – strain DRC41, OD650, 24 h, E. coli filamentation project, primary screen (AID 1093).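 Also: MC1000 strain lacking acrAB efflux and sulA so SOS filamentation is blocked; test concentration not given here.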 The conditions noted are these: E. coli DRC41 growth, higher = more signal, called active from +8 up or from −8 down.
Assay [17] is described as follows: probe aLefty2 binding to arrayed compounds – biochemical, biotinylated probe, 635/667 nm fluorescence, primary screen (AID 1094).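 Also: score merges spot fluorescence near 667 nm with spot signal-to-noise ratio.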 The conditions noted are these: small-molecule microarray, higher = more signal.
In assay [18] the test system is Noggin (protein binding on small-molecule microarray). Description: small molecules binding Noggin protein – biochemical, 635/667 nm fluorescence, primary screen (AID 1095).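 Also: score merges 667 nm feature fluorescence with signal to noise over triplicate slides.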 The conditions noted are these: 635 nm fluorescence, higher = more signal.
Assay [19] addresses Neurogenic locus notch homolog protein 3 (Homo sapiens) (UniProt Q9UM47). Description: small molecules binding NOTCH3 protein – biochemical, 635/667 nm fluorescence, primary screen (AID 1096). The conditions noted are these: small-molecule microarray, 635 nm fluorescence, higher = more signal.
A short description of assay [20]: probe aEGFR binding to arrayed compounds – biochemical, biotinylated probe, 635/667 nm fluorescence, primary screen (AID 1097).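 Also: probe is a biotinylated anti-EGFR antibody binding compounds printed on slides; score combines fluorescence near 667 nm and signal to noise of each spot.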 The conditions noted are these: small-molecule microarray, higher = more signal.

Activity calls are given as the source filed them.

Sequence of Neurogenic locus notch homolog protein 3 (Homo sapiens) (Q9UM47 whole entry, looked up): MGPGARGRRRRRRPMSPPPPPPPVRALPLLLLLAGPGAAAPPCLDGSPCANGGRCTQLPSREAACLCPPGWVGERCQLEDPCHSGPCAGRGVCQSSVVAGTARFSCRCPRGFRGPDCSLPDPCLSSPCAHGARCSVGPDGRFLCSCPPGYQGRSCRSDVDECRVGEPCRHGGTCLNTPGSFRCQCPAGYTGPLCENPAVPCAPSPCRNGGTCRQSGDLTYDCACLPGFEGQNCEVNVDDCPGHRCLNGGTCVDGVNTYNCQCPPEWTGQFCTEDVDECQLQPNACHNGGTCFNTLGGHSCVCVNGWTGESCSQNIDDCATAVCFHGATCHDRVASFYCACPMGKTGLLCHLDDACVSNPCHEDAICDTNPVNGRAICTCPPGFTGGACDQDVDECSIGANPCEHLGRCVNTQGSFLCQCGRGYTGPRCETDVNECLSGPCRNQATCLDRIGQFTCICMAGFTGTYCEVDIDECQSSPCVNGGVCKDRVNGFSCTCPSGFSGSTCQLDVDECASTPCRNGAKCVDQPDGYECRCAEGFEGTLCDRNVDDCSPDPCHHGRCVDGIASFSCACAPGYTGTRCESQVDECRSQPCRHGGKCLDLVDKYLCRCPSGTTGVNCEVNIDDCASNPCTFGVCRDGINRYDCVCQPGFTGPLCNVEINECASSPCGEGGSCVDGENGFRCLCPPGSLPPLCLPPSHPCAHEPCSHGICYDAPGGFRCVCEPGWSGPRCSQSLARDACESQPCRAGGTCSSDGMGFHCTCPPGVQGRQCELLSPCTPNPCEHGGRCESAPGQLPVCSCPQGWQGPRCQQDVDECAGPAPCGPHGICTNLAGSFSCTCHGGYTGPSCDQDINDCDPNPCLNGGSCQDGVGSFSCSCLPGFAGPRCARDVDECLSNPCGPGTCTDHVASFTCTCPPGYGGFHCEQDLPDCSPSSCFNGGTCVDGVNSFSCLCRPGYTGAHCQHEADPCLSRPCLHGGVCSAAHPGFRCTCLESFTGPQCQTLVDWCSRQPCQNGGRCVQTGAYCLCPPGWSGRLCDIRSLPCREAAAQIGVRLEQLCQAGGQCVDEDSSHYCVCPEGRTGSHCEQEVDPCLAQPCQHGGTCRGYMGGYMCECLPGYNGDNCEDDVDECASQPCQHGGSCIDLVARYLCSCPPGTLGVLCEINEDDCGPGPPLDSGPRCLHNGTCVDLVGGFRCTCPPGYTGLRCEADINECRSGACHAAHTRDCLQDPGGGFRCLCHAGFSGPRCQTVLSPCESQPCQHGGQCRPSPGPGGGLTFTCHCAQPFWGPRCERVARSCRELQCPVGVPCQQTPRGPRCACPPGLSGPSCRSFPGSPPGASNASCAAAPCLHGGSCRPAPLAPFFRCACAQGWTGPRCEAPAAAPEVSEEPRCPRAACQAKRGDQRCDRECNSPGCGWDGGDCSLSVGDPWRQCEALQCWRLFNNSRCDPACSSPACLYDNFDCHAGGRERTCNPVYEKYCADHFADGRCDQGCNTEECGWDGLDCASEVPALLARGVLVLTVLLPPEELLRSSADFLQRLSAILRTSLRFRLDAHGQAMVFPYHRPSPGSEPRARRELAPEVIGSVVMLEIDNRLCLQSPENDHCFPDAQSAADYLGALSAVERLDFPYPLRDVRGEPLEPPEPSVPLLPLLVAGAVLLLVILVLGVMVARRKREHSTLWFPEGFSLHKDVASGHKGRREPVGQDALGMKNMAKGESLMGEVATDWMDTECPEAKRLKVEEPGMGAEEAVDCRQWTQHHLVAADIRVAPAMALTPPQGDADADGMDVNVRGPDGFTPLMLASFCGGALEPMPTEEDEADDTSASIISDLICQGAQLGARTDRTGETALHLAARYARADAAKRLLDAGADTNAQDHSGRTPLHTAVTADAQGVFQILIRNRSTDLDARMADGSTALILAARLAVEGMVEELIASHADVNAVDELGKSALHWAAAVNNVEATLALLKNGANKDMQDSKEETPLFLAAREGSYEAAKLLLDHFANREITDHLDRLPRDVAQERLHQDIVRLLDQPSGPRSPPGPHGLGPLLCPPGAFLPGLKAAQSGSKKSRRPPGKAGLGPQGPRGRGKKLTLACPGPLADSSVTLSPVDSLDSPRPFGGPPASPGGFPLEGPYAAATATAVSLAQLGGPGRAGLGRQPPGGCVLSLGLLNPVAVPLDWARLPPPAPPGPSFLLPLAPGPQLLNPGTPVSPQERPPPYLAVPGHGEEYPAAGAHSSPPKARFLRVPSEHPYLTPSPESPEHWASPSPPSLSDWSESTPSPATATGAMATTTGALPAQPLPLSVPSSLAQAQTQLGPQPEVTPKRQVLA
Sequence of Pro-neuregulin-1, membrane-bound isoform (Homo sapiens) (Q02297 whole entry, looked up, the tested form may be a part, canonical isoform): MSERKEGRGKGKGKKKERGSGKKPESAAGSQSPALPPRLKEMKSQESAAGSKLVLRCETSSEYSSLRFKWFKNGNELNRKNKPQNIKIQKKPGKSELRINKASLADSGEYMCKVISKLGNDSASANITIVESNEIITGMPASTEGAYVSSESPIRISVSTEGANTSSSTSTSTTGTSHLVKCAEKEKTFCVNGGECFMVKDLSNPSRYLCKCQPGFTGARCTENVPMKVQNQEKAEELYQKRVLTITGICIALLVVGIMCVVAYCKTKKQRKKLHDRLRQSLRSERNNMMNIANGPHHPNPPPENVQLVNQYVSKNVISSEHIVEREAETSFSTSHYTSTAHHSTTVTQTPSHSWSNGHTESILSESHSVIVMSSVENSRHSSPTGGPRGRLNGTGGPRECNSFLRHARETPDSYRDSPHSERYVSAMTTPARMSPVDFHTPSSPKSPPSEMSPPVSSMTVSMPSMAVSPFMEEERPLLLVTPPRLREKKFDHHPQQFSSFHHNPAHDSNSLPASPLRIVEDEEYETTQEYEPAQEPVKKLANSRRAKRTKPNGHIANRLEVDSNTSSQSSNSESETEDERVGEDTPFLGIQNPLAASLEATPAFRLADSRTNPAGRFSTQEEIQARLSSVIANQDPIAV
Sequence of Torsin-1A-interacting protein 2 (Homo sapiens) (Q8NFQ8 whole entry, looked up): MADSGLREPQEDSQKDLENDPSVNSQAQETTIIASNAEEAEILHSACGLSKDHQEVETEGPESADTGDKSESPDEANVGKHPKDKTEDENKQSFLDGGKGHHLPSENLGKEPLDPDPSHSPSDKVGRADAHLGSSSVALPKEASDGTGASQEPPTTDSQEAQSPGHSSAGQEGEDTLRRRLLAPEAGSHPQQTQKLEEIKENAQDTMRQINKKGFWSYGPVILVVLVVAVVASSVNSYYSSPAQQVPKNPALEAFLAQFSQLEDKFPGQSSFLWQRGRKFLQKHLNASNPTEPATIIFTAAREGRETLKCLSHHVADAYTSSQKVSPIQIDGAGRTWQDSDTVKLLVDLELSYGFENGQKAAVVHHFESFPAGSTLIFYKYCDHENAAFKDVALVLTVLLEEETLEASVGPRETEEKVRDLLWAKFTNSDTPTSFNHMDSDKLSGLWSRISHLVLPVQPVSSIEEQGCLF

Take `O=C1OCCC=C[C@H]2OC34C=CCN(CCN5CCOCC5)C(=O)[C@H]3N(CCCCCCO)C(=O)[C@@H]4C12` (stereo not given in full): the composite z-score in assay [1] is -0.174; in assay [2] it was -0.352; in assay [3], -0.147; in assay [4], 0.0933; in assay [5], -0.849; in assay [6], -0.0296. Besides, the composite z-score was 0.988 in [7]; -0.235 in assay [9]; -0.169 in assay [10]; 0.358 in assay [11]; 0.562 in assay [15]; -0.294 in assay [17]. The composite z-score was -0.627 in [18], -0.017 in assay [19] and -0.251 in [20]. Besides, the z-score is -0.263 (inactive) in [8]; 0.807 (inactive) in assay [12]; -1 (inactive) in assay [13]; 0.201 (inactive) in assay [14]; 0.15 (inactive) in assay [16].
With `CN1C2C=C(CCCO)C(C3C(=O)N(C(N)=O)C(=O)C32)C1c1ccc(CN2CCCC2)cc1` (stereo not given), the composite z-score in [1] was 0.0355; in assay [2], -0.214; in [3], -0.143; in assay [4] it was -0.0598; in assay [5], -0.851; in [6], -0.612. For the same compound, the composite z-score is -0.24 in [7]; -0.887 in [9]; 0.141 in [10]; -0.378 in [11]; -0.736 in assay [15]; -0.253 in assay [17]. The composite z-score in [18] was -0.354; in assay [19], -0.615; in assay [20] it was -0.242. For the same compound, the z-score in assay [8] was 0.75 (inactive); in assay [12] it was -1.64 (inactive); in assay [13], 0.715 (inactive); in assay [14], -0.55 (inactive); in [16], 0.194 (inactive).
Regarding `COC(=O)[C@@]1(Cc2ccc(F)cc2)[C@H]2c3cc(C(=O)N(C)C)n(CC4CC4)c3C[C@H]2CN1C(=O)c1ccccc1`, the composite z-score in assay [1] is 2.43; in [2], 1.04; in assay [3], 0.833; in [4], 1.27; in assay [5], 1.58; in [6], 1.6. Also, the composite z-score in assay [7] came out at 1.26; in assay [9], 2.76; in [10] it was 0.741; in assay [11] it was 1.45; in [15], 3.57; in assay [17] it was 1.41. For the same compound, the results for the composite z-score in [18], in assay [19] and in [20] were 0.506, 1.06 and 0.973, respectively. Besides, the z-score in assay [8] was -0.115 (inactive); in assay [12], 0.712 (inactive); in assay [13] it was 0.877 (inactive); in assay [14] it was 2.49 (inactive); in [16] it was -0.334 (inactive).
Take `C=CCN1C(=O)[C@]2(O[C@H](CCO)[C@@H]([Si](C)(C)c3ccc(OC)cc3)[C@@H]2C)c2cc(N3C(=O)c4cccc5cccc3c45)ccc21`: the composite z-score in assay [1] was -0.0848; in assay [2], 0.326; in assay [3] it was -0.1; in [4] it was 0.607; in [5], 0.322; in assay [6], 0.828. In addition, the composite z-score in assay [7] was 1.2; in assay [9], -0.17; in [10], -0.236; in [11] it was 1.46; in [15] it was 2.01; in assay [17], -0.172. Besides, the composite z-score in assay [18] was 1.69; in assay [19], 1.07; in assay [20] it was -0.137. The z-score in [8] was -2.66 (inactive); in assay [12], 3.36 (inactive); in [13] it was 2.8 (inactive); in assay [14] it was 36.8 (active); in [16], 0.577 (inactive).
With `O=C1NC(=O)C2C1C=CC(C(O)C(c1ccccc1)c1ccccc1)N2Nc1ccc(Cl)cc1Cl` (stereo not given), the composite z-score in assay [1] was 0.246; in assay [2], -0.471; in assay [3] it was 0.103; in [4] it was 0.501; in [5] it was 1.49; in [6], 0.782. For the same compound, the composite z-score was 0.756 in assay [7]; 1.44 in [9]; 0.0373 in assay [10]; 0.532 in [11]; 2.86 in assay [15]; 0.185 in assay [17]. Further, the composite z-score in [18] is 0.561; in assay [19], 0.982; in assay [20], -0.0267. The z-score in assay [8] is 1.04 (inactive); in assay [12], -0.111 (inactive); in [13] it was -0.767 (inactive); in assay [14], 1.5 (inactive); in [16] it was -1.27 (inactive).
